Source: PubChem BioAssay (Sanford-Burnham Center for Chemical Genomics)
CYP2C19 act = cytochrome P450 2C19 (human) activation | activation factor at 5 µM | 96,000 tested, under 10 active | recombinant CYP2C19, luciferin-H EGE luminescence; hits give high values; 0 = fully inhibited enzyme, 1 = untreated enzyme;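 active = activation factor of at least 2 at 5 µM in the primary screen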;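 also: 0 = wells with 2.5 mM tranylcypromine and 1 = vehicle-only wells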
CYP2C9 activ = increases human cytochrome P450 2C9 activity | 96,000 compounds, 1.4% hits | activation factor at 5 µM | P11712 | recombinant CYP2C9, luciferin-H conversion, luminescence; hits give high values; factor 1 = untreated enzyme, 0 = blocked | AID 1024;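 active = activation factor of 2 or more for CYP2C9 at a 5 µM dose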;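 also: 0 = sulfaphenazole-blocked wells and 1 = vehicle-only wells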
Target sequence (P11712 whole entry, looked up): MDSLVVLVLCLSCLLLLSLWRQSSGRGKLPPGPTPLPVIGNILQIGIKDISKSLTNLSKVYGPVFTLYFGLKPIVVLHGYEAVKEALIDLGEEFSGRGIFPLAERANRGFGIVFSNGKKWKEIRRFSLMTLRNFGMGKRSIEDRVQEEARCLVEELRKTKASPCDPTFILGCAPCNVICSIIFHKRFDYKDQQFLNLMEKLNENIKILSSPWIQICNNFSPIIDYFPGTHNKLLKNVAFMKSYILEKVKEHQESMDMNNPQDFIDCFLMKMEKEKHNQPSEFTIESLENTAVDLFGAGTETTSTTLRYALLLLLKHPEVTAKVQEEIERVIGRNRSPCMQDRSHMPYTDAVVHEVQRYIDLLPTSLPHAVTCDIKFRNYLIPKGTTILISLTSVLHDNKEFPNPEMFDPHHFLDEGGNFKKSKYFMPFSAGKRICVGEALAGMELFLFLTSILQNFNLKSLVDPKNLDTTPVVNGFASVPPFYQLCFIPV
CYP2C9 inh = inhibitors of human CYP2C9 | P11712 | inhibition, % at 5 µM | 96,000 compounds, 20% hits | CYP2C9 Supersomes, luciferin-H conversion, luminescence;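 active = blocking of liver enzyme CYP2C9 beyond about 50% at 5 µM, limit read from the data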
PLAP act = activators of human placental alkaline phosphatase | P05187 | AID 696 | activation fold at 20 µM | 96,000 compounds, 1.2% hits | purified PLAP enzyme, luminescent substrate read-out; hits give high values; in the data active = activation fold above about 2
CYP2C19 inhib = blocks human cytochrome P450 2C19; CYP2C19 Supersomes, luciferin-H EGE luminescence, 30 min; inhibition, % at 5 µM; 96,000 compounds, 21% hits;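 active = CYP2C19 inhibition above a set limit at 5 µM in the primary screen, cut at about 50% in these data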;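 also: plate controls were negative control wells for no effect and 2.5 mM tranylcypromine positive control for full effect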
* marks the source's active call; other numbers are inactive results. An excerpt weighted towards active compounds, which were near 31% of everything screened.

For COc1ccc(OC)c(C(=O)CSc2nnc(-c3cccnc3)n2C)c1 the results were CYP2C19 act 0.3, CYP2C9 activ 1.1, CYP2C9 inh -12.2, PLAP act 0.9 and CYP2C19 inhib 71.9*.
Screening Cc1ccc(OCc2ccc(C(=O)N3CCOCC3)cc2)cc1C returned CYP2C19 act 0.3, CYP2C9 activ 1.5, CYP2C9 inh -49.5, PLAP act 1.7 and CYP2C19 inhib 71.4*.
For O=C(O)c1ccc(C2CCCCC2)cn1 the results were CYP2C19 act 0.8, CYP2C9 activ 1, CYP2C9 inh 3.7, PLAP act 1.7 and CYP2C19 inhib 16.0.
Screening O=C(Oc1ccccc1C(=O)Oc1ccccc1)c1ccco1 returned CYP2C19 act 0.6, CYP2C9 activ 0.5, CYP2C9 inh 46.8, PLAP act 0.9 and CYP2C19 inhib 37.6.
C=C(C)C(C)(C#CCN1CCCC1)OC(C)=O (stereo not given) was read as CYP2C19 act 1, CYP2C9 activ 1.1, CYP2C9 inh -9.1, PLAP act 1.1 and CYP2C19 inhib -4.6.
Screening CCOC(=O)c1cc(C#N)c(SC)nc1-c1ccccc1 returned CYP2C19 act 0.8, CYP2C9 activ 0.5, CYP2C9 inh 47.1, PLAP act 1.3 and CYP2C19 inhib 17.2.
For O=c1[nH]c(CSc2nnc(-c3ccncc3)n2Cc2ccco2)nc2ccccc12 the results were CYP2C19 act 0.5, CYP2C9 activ 0.4, CYP2C9 inh 56.2*, PLAP act 1 and CYP2C19 inhib 47.2.
`COCCNC(=O)c1ccc2c(=O)n(Cc3ccco3)c(SCC(=O)NC3CCCCC3)nc2c1` gave CYP2C19 act 0.7, CYP2C9 activ 0.8, CYP2C9 inh 24.1, PLAP act 1.3 and CYP2C19 inhib 29.8.
CCOC(=O)c1c(NC(=O)c2cccs2)sc(C)c1CC was read as CYP2C19 act 0.6, CYP2C9 activ 1, CYP2C9 inh 4.2, PLAP act 1.1 and CYP2C19 inhib 44.1.
Screening COCc1nc2ccccc2n1Cc1ccccc1 returned CYP2C19 act 0.2, CYP2C9 activ 0.7, CYP2C9 inh 32.1, PLAP act 1 and CYP2C19 inhib 79.3*.
For Cc1cc(C)c2cc(C(c3nnnn3CC3CCCO3)N3CCN4CCCC4C3)c(=O)[nH]c2c1 (stereo not given) the results were CYP2C19 act 1, CYP2C9 activ 0.8, CYP2C9 inh 16.6, PLAP act 1.3 and CYP2C19 inhib -4.2.
For COc1c(C)cccc1C(=O)Nc1ccc(N2CCOCC2)c(Cl)c1 the results were CYP2C19 act 0.9, CYP2C9 activ 1.7, CYP2C9 inh -71.2, PLAP act 1.5 and CYP2C19 inhib 10.9.
`O=S(=O)(/N=C(\Nc1ccc(F)cc1)C(F)(F)F)c1ccccc1` gave CYP2C19 act 1, CYP2C9 activ 0.4, CYP2C9 inh 55.9*, PLAP act 1.1 and CYP2C19 inhib -3.8.
`COc1ccc(Cn2c(=O)[nH]c3cc(C(=O)N4CCN(Cc5ccccc5)CC4)ccc3c2=O)cc1` gave CYP2C19 act 0.4, CYP2C9 activ 0.2, CYP2C9 inh 75.4*, PLAP act 1.2 and CYP2C19 inhib 63.7*.
`C=CCn1c(N)c(C(=O)OCCC)c2nc3ccccc3nc21` gave CYP2C19 act 0.2, CYP2C9 activ 0.3, CYP2C9 inh 69.4*, PLAP act 1.2 and CYP2C19 inhib 77.3*.
`O=C1CCc2cc(S(=O)(=O)N3CCC(C(=O)NC4CCCCCCC4)CC3)ccc2N1` gave CYP2C19 act 0.8, CYP2C9 activ 0.4, CYP2C9 inh 57.1*, PLAP act 1.1 and CYP2C19 inhib 21.0.
For Fc1ccc2c(Cl)c(-c3nnc(-c4cccs4)o3)sc2c1 the results were CYP2C19 act 1.1, CYP2C9 activ 1.2, CYP2C9 inh -15.4, PLAP act 1.1 and CYP2C19 inhib -8.3.
`Cc1ccccc1N(Cc1ccccc1F)S(C)(=O)=O` gave CYP2C19 act 0.1, CYP2C9 activ 0.3, CYP2C9 inh 70.1*, PLAP act 0.9 and CYP2C19 inhib 94.6*.
Screening CC(C)(C)C(=O)/C=C(N)/C=C/c1ccccc1 returned CYP2C19 act 0.7, CYP2C9 activ 0.8, CYP2C9 inh 15.5, PLAP act 1 and CYP2C19 inhib 28.2.
Screening CCCn1nnc(NC(=O)c2ccc(-c3ccccc3)cc2)n1 returned CYP2C19 act 0.8, CYP2C9 activ 0.9, CYP2C9 inh 7.3, PLAP act 0.9 and CYP2C19 inhib 24.7.
Screening O=c1[nH]c2c(n(C3CCCCC3)c1=O)CCC2 returned CYP2C19 act 1.1, CYP2C9 activ 1.3, CYP2C9 inh -31.4, PLAP act 0.9 and CYP2C19 inhib -11.1.
`O=S(=O)(c1cccs1)N1CCN(CC(O)COc2cc(Cl)ccc2Cl)CC1` (stereo not given) gave CYP2C19 act 0.5, CYP2C9 activ 0.7, CYP2C9 inh 34.6, PLAP act 0.9 and CYP2C19 inhib 45.7.
`O=C(Nc1ccccc1)OCCOc1ccccc1` gave CYP2C19 act 0.2, CYP2C9 activ 0.7, CYP2C9 inh 29.1, PLAP act 0.7 and CYP2C19 inhib 84.7*.
`Cc1cc(NCCCn2ccnc2)n2nc(-c3ccc(F)cc3)cc2n1` gave CYP2C19 act 0, CYP2C9 activ 0, CYP2C9 inh 98.0*, PLAP act 1.9 and CYP2C19 inhib 97.2*.
Screening O=C(CSc1nnc(-c2cccnc2)o1)OC1CCCCC1 returned CYP2C19 act 1, CYP2C9 activ 1.2, CYP2C9 inh -18.6, PLAP act 0.8 and CYP2C19 inhib -4.8.
For Cc1cc(C)nc(N2CCC(C(=O)NC3CCCc4ccccc43)CC2)n1 (stereo not given) the results were CYP2C19 act 1, CYP2C9 activ 1.8, CYP2C9 inh -76.4, PLAP act 0.9 and CYP2C19 inhib -1.2.
Screening Cc1onc(-c2ccccc2)c1C(=O)Nc1cccnc1 returned CYP2C19 act 0.9, CYP2C9 activ 0.5, CYP2C9 inh 50.1*, PLAP act 1 and CYP2C19 inhib 10.6.
`COc1ccc(CNC(=O)CN(c2cccc(OC)c2)S(C)(=O)=O)cc1` gave CYP2C19 act 0.1, CYP2C9 activ 0.8, CYP2C9 inh 16.9, PLAP act 1 and CYP2C19 inhib 86.7*.
`CCCOC(=O)CSC1=C(C#N)C(c2ccccc2OCC)C(C#N)C(=O)N1` (stereo not given) gave CYP2C19 act 0.6, CYP2C9 activ 0.3, CYP2C9 inh 66.8*, PLAP act 1.2 and CYP2C19 inhib 43.4.
`CCCOc1ccc(C(=O)NC(=S)Nc2nc(C)c(C(=O)N(C)C)s2)cc1` gave CYP2C19 act 0.4, CYP2C9 activ 0.6, CYP2C9 inh 43.2, PLAP act 1.4 and CYP2C19 inhib 62.7*.
COc1ccc(OC)c(-c2cc(C(=O)N3CCN(c4ncccn4)CC3)c3ccccc3n2)c1 was read as CYP2C19 act 0.3, CYP2C9 activ 0.1, CYP2C9 inh 89.4*, PLAP act 1.3 and CYP2C19 inhib 65.0*.
